Source: PubChem BioAssay (NCATS)
Results filed as inconclusive are left out. A call without a number means that no potency is given here. Activity calls are given as the source filed them. The call rests on the fitted dose curve; in most records, active means well fitted curve in the direction sought with a large enough effect; inconclusive means small, poorly fitted or top-dose-only effect, or another doubt; inactive means no such curve, though single readings can be large; an effect the other way counts as inactive or inconclusive.

Experiment: Cell Viability - LYMP2-001 (AID 921);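 further: cells exposed to compound for 24 h at 37 °C; nearly all actives have a fitted effect of over 70% in size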; further: potency means the concentration at half of the fitted maximal effect
Details: LYMP2-001 lymphoblastoid cell viability; series mostly up to 92.2 µM
Method in brief: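 qHTS, 1536-well; lymphoblastoid cells, 24 hr compound, 37 C; ATP by CellTiter-Glo, 30 min RT; luminescence; Hill-fit AC50.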

For `O=C(O)C(Br)Br`, which Potency is on record?
The Potency was “inactive”.

For `Cc1ccc(OP(=O)(Oc2ccc(C)cc2)Oc2ccc(C)cc2)cc1`, which Potency is on record?
Its Potency is “inactive”.

With `Oc1c(Cl)c(Cl)cc(Cl)c1Cl` as the molecule, how does the Potency read?
The Potency was “inactive”.

With `CN(C)c1ccc(N(C)C)cc1` as the molecule, how does the Potency read?
The Potency was 50.1 µM (active).

With `Brc1ccc(Oc2ccc(Br)cc2Br)c(Br)c1` as the molecule, how does the Potency read?
The Potency was “inactive”.

With `O=[N+]([O-])c1c(Cl)c(Cl)c(Cl)c(Cl)c1Cl` as the molecule, how does the Potency read?
Its Potency is “inactive”.

Which Potency does the source give for `CN1CSC(=S)N(C)C1` here?
The Potency was 12.6 µM (active).

Which Potency does the source give for `ClCC(Cl)Cl` here?
Its Potency is “inactive”.

For `CC(C)Br`, which Potency is on record?
Its Potency is “inactive”.

For `O=[N+]([O-])c1ccc(O)c([N+](=O)[O-])c1`, which Potency is on record?
Its Potency is “inactive”.

For `CC(C)[N+](=O)[O-]`, which Potency is on record?
Its Potency is “inactive”.

With `CCCC[N+](=O)[O-]` as the molecule, how does the Potency read?
The Potency was “inactive”.

For `Cc1cc(-c2cc(C)c(N)c(C)c2)cc(C)c1N`, which Potency is on record?
The Potency was “inactive”.

Which Potency does the source give for `CCN(N=O)C(N)=O` here?
The Potency was “inactive”.

For `CCCCC(CC)COC(=O)c1ccc(C(=O)OCC(CC)CCCC)c(C(=O)OCC(CC)CCCC)c1` (stereo unspecified), which Potency is on record?
Its Potency is “inactive”.

For `O=C(O)C(Br)CBr` (stereo unspecified), which Potency is on record?
Its Potency is “inactive”.

For `Nc1c(Br)cc([N+](=O)[O-])cc1[N+](=O)[O-]`, which Potency is on record?
The Potency was “inactive”.

For `Cc1cc(C)cc(OP(=O)(Oc2cc(C)cc(C)c2)Oc2cc(C)cc(C)c2)c1`, which Potency is on record?
Its Potency is “inactive”.

With `N#CC(Br)Br` as the molecule, how does the Potency read?
The Potency was “inactive”.

With `O=C(O)C(Cl)Br` (stereo unspecified) as the molecule, how does the Potency read?
The Potency was “inactive”.

For `COP(=S)(OC)SCn1nnc2ccccc2c1=O`, which Potency is on record?
The Potency was “inactive”.

Which Potency does the source give for `Nc1ccc([N+](=O)[O-])cc1N` here?
Its Potency is “inactive”.

With `Cc1cc(N=Nc2ccccc2C)ccc1N` as the molecule, how does the Potency read?
The Potency was “inactive”.

With `OCCCCO` as the molecule, how does the Potency read?
Its Potency is “inactive”.

With `O=[N+]([O-])c1cc(Cl)c(Cl)c(Cl)c1` as the molecule, how does the Potency read?
The Potency was “inactive”.

With `CC(C)(COCC1CO1)COCC1CO1` (stereo unspecified) as the molecule, how does the Potency read?
Its Potency is “inactive”.

Which Potency does the source give for `Cc1ccc2c(c1N)C(=O)c1ccccc1C2=O` here?
The Potency was “inactive”.

With `COc1ccccc1N` as the molecule, how does the Potency read?
The Potency was “inactive”.

Which Potency does the source give for `C(CCOCC1CO1)COCC1CO1` (stereo unspecified) here?
Its Potency is “inactive”.

For `CN(C)c1ccc(N)cc1`, which Potency is on record?
Its Potency is 50.1 µM (active).

Experiment: MultiTox-Fluor Cytotoxicity Assay - LYMP1-001 - Dead Cells (AID 946)
Details: LYMP1-001 lymphoblastoid cells, dead-cell protease fluorescence; series mostly up to 92.2 µM
Method in brief: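 Cytotoxicity as increased dead-cell protease fluorescence (bis-AAF-R110, 485/520 nm), read 60 min after MultiTox-Fluor reagent. Human lymphoblastoid line exposed 16 h; Hill-fitted AC50, with DMSO as 0% and 15 uM tetraoctylammonium bromide as 100%.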

For `O=C(O)C(Br)Br`, which outcome is on record?
Its outcome is “inactive”.

Which outcome does the source give for `Cc1ccc(OP(=O)(Oc2ccc(C)cc2)Oc2ccc(C)cc2)cc1` here?
The outcome was “inactive”.

For `Oc1c(Cl)c(Cl)cc(Cl)c1Cl`, which outcome is on record?
The outcome was “inactive”.

Which outcome does the source give for `Nc1ccc(Cc2ccc(N)c(Cl)c2)cc1Cl` here?
The outcome was “inactive”.

For `CN(C)c1ccc(N(C)C)cc1`, which outcome is on record?
Its outcome is “inactive”.

Which outcome does the source give for `Brc1ccc(Oc2ccc(Br)cc2Br)c(Br)c1` here?
Its outcome is “inactive”.

With `CN1CSC(=S)N(C)C1` as the molecule, how does the outcome read?
Its outcome is “inactive”.

For `ClCC(Cl)Cl`, which outcome is on record?
Its outcome is “inactive”.

With `C=CC(=O)OCCO` as the molecule, how does the outcome read?
Its outcome is “inactive”.

Which outcome does the source give for `CC(C)Br` here?
The outcome was “inactive”.

For `O=[N+]([O-])c1ccc(O)c([N+](=O)[O-])c1`, which outcome is on record?
Its outcome is “inactive”.

For `CC(C)[N+](=O)[O-]`, which outcome is on record?
Its outcome is “inactive”.

With `CCCC[N+](=O)[O-]` as the molecule, how does the outcome read?
The outcome was “inactive”.

Which outcome does the source give for `Cc1cc(-c2cc(C)c(N)c(C)c2)cc(C)c1N` here?
The outcome was “inactive”.

For `Nc1cc(Cl)ccc1O`, which outcome is on record?
Its outcome is “inactive”.

Which outcome does the source give for `CCN(N=O)C(N)=O` here?
The outcome was “inactive”.

With `N#CC(Cl)(Cl)Cl` as the molecule, how does the outcome read?
The outcome was “inactive”.

For `CCCCC(CC)COC(=O)c1ccc(C(=O)OCC(CC)CCCC)c(C(=O)OCC(CC)CCCC)c1` (stereo unspecified), which outcome is on record?
Its outcome is “inactive”.

For `O=C(O)C(Br)CBr` (stereo unspecified), which outcome is on record?
The outcome was “inactive”.

For `Nc1c(Br)cc([N+](=O)[O-])cc1[N+](=O)[O-]`, which outcome is on record?
The outcome was “inactive”.

Which outcome does the source give for `O=[N+]([O-])c1ccccc1CCl` here?
Its outcome is “inactive”.

With `N#CC(Br)Br` as the molecule, how does the outcome read?
The outcome was “inactive”.

Which outcome does the source give for `O=C(O)C(Cl)Br` (stereo unspecified) here?
The outcome was “inactive”.

Which outcome does the source give for `COP(=S)(OC)SCn1nnc2ccccc2c1=O` here?
The outcome was “inactive”.

For `Nc1ccc([N+](=O)[O-])cc1N`, which outcome is on record?
Its outcome is “inactive”.

With `O=C(O)c1cccc(Cl)c1` as the molecule, how does the outcome read?
Its outcome is “inactive”.

For `OCCCCO`, which outcome is on record?
The outcome was “inactive”.

For `O=[N+]([O-])c1cc(Cl)c(Cl)c(Cl)c1`, which outcome is on record?
Its outcome is “inactive”.

For `CC(C)(COCC1CO1)COCC1CO1` (stereo unspecified), which outcome is on record?
Its outcome is “inactive”.

For `Cc1ccc2c(c1N)C(=O)c1ccccc1C2=O`, which outcome is on record?
The outcome was “inactive”.

Which outcome does the source give for `COc1ccccc1N` here?
Its outcome is “inactive”.

Which outcome does the source give for `c1ccc(N=NNc2ccccc2)cc1` here?
Its outcome is “inactive”.

For `COC(C)(C)C`, which outcome is on record?
The outcome was “inactive”.

With `CN(C)c1ccc(N)cc1` as the molecule, how does the outcome read?
The outcome was “inactive”.

With `O=[N+]([O-])/C=C/c1ccccc1` as the molecule, how does the outcome read?
Its outcome is “inactive”.

Experiment: MultiTox-Fluor Cytotoxicity Assay - LYMP1-001 - Live Cells (AID 947)
Details: LYMP1-001 lymphoblastoid cells, live-cell protease fluorescence viability; series mostly up to 92.2 µM

For `O=C(O)C(Br)Br`, which outcome is on record?
Its outcome is “inactive”.

Which outcome does the source give for `Cc1ccc(OP(=O)(Oc2ccc(C)cc2)Oc2ccc(C)cc2)cc1` here?
The outcome was “inactive”.

For `Oc1c(Cl)c(Cl)cc(Cl)c1Cl`, which outcome is on record?
Its outcome is “inactive”.

Which outcome does the source give for `Nc1ccc(Cc2ccc(N)c(Cl)c2)cc1Cl` here?
Its outcome is “inactive”.

With `CN(C)c1ccc(N(C)C)cc1` as the molecule, how does the outcome read?
Its outcome is “inactive”.

Which outcome does the source give for `Brc1ccc(Oc2ccc(Br)cc2Br)c(Br)c1` here?
The outcome was “inactive”.

Which outcome does the source give for `O=[N+]([O-])c1c(Cl)c(Cl)c(Cl)c(Cl)c1Cl` here?
Its outcome is “inactive”.

Which outcome does the source give for `ClCC(Cl)Cl` here?
The outcome was “inactive”.

With `C=CC(=O)OCCO` as the molecule, how does the outcome read?
Its outcome is “inactive”.

With `CC(C)Br` as the molecule, how does the outcome read?
The outcome was “inactive”.

With `O=[N+]([O-])c1ccc(O)c([N+](=O)[O-])c1` as the molecule, how does the outcome read?
Its outcome is “inactive”.

With `CC(C)[N+](=O)[O-]` as the molecule, how does the outcome read?
Its outcome is “inactive”.

For `CCCC[N+](=O)[O-]`, which outcome is on record?
Its outcome is “inactive”.

Which outcome does the source give for `Cc1cc(-c2cc(C)c(N)c(C)c2)cc(C)c1N` here?
Its outcome is “inactive”.

Which outcome does the source give for `Nc1cc(Cl)ccc1O` here?
Its outcome is “inactive”.

For `CCN(N=O)C(N)=O`, which outcome is on record?
The outcome was “inactive”.

For `N#CC(Cl)(Cl)Cl`, which outcome is on record?
The outcome was “inactive”.

Which outcome does the source give for `CCCCC(CC)COC(=O)c1ccc(C(=O)OCC(CC)CCCC)c(C(=O)OCC(CC)CCCC)c1` (stereo unspecified) here?
The outcome was “inactive”.

For `O=C(O)C(Br)CBr` (stereo unspecified), which outcome is on record?
Its outcome is “inactive”.

With `Nc1c(Br)cc([N+](=O)[O-])cc1[N+](=O)[O-]` as the molecule, how does the outcome read?
The outcome was “inactive”.

Which outcome does the source give for `O=[N+]([O-])c1ccccc1CCl` here?
The outcome was “inactive”.

For `Cc1cc(C)cc(OP(=O)(Oc2cc(C)cc(C)c2)Oc2cc(C)cc(C)c2)c1`, which outcome is on record?
The outcome was “inactive”.

For `N#CC(Br)Br`, which outcome is on record?
Its outcome is “inactive”.

For `O=C(O)C(Cl)Br` (stereo unspecified), which outcome is on record?
Its outcome is “inactive”.

With `COP(=S)(OC)SCn1nnc2ccccc2c1=O` as the molecule, how does the outcome read?
Its outcome is “inactive”.

With `Nc1ccc([N+](=O)[O-])cc1N` as the molecule, how does the outcome read?
Its outcome is “inactive”.

With `O=C(O)c1cccc(Cl)c1` as the molecule, how does the outcome read?
The outcome was “inactive”.

Which outcome does the source give for `Cc1cc(N=Nc2ccccc2C)ccc1N` here?
The outcome was “inactive”.

With `OCCCCO` as the molecule, how does the outcome read?
Its outcome is “inactive”.

For `O=[N+]([O-])c1cc(Cl)c(Cl)c(Cl)c1`, which outcome is on record?
The outcome was “inactive”.

Which outcome does the source give for `CC(C)(COCC1CO1)COCC1CO1` (stereo unspecified) here?
The outcome was “inactive”.

Which outcome does the source give for `Cc1ccc2c(c1N)C(=O)c1ccccc1C2=O` here?
The outcome was “inactive”.

Which outcome does the source give for `COc1ccccc1N` here?
Its outcome is “inactive”.

For `c1ccc(N=NNc2ccccc2)cc1`, which outcome is on record?
The outcome was “inactive”.

Which outcome does the source give for `COC(C)(C)C` here?
The outcome was “inactive”.

Which outcome does the source give for `C(CCOCC1CO1)COCC1CO1` (stereo unspecified) here?
Its outcome is “inactive”.
